In the library only some 2.4% were active in any assay of this set; here they are far more common.
Rpn11 inh = Rpn11 (PSMD14) deubiquitinase inhibitors, primary screen, biochemical, fluorescence polarization, uHTS. 26S proteasome non-ATPase regulatory subunit 14 (Homo sapiens), O00487. human 26S proteasome, Ub4-pepOG fluorescence polarization; 20S core pre-blocked with epoxomicin. inhibition, % at 20 µM. 360,000 tested, 0.59% active. AID 588493, 2011;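 active = inhibition at 20 µM, scaled to each plate's controls, above about 33%, limit read from the data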
Target sequence (O00487 whole entry, looked up): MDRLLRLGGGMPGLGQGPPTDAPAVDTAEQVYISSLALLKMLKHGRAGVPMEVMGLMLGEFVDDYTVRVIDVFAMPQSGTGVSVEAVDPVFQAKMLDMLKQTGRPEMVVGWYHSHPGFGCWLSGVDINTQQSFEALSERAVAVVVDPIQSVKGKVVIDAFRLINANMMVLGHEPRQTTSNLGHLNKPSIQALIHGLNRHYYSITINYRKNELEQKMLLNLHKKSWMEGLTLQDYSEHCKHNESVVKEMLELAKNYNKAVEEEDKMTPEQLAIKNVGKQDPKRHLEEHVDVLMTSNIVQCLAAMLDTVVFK
PP5 primary = PP5 phosphatase inhibitors, primary screen, biochemical, fluorescence | purified PP5c, OMFP substrate fluorescence | inhibition, % at 6.7 µM | 320,000 tested, 0.18% active;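 active = inhibition above the campaign's mean inhibition across all tested compounds plus 3 SD, cut at about 9.5% in these data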;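 also: 0% = DMSO only and 100% = 100 µM cantharidin control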
PP1 counter = PP1-alpha phosphatase inhibitors, primary screen, counter-screen for PP5 inhibitor project, biochemical, fluorescence, OMFP substrate, single point | inhibition, % at 6.7 µM | 320,000 tested, 0.9% active | Serine/threonine-protein phosphatase PP1-alpha catalytic subunit (Homo sapiens), P62136 | purified PP1alpha | AID 2235, 2010;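 active = inhibition above the mean inhibition of all tested compounds plus 3 SD, computed separately for each screening campaign, cut at about 15% in these data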
Target sequence (P62136 whole entry, looked up): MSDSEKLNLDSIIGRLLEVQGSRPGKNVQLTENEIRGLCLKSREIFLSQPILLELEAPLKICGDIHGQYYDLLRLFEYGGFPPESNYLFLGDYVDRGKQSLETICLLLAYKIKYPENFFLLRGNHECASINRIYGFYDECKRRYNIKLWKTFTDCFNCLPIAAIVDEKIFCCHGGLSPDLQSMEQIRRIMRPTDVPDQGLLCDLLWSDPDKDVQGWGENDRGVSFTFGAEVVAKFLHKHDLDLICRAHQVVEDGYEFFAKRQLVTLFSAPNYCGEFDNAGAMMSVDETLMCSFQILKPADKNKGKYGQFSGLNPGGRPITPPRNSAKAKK
NadD block = inhibitors of S. aureus NadD, primary screen, biochemical, colorimetric, uHTS | Nicotinate-nucleotide adenylyltransferase NadD (Staphylococcus aureus N315) | AID 602399, 2012 | 360,000 tested, 0.78% active | inhibition, % at 20 µM | purified NadD enzyme, colorimetric absorbance read-out; in the data active = inhibition above about 26%
PREPL inh = PREPL enzyme inhibitors, primary screen, biochemical, fluorescence polarization. 320,000 tested, 0.68% active. recombinant PREPL, fluorescence polarization activity-based probe. Prolyl endopeptidase-like (Homo sapiens), Q4J6C6. inhibition, % at 5.96 µM. AID 2751, 2010;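 also: 0% = enzyme with DMSO and 100% = wells lacking enzyme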
PREPL inh cf = human PREPL enzyme inhibitors, confirmation, biochemical, fluorescence polarization; shares compounds with PREPL inh; recombinant PREPL, fluorescence polarization activity probe; inhibition, % at 5.96 µM; 2,000 tested, 67% active; AID 2803, 2010;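 also: 0% = protein with DMSO and 100% = wells lacking protein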
An asterisk follows results filed as active; · = not tested or not shown; ! = not active in a repeat. Rule as the data show it, unless noted: active = inhibition above about 43%; inactive = the rest.

SMILES	Rpn11 inh	PP5 primary	PP1 counter	NadD block	PREPL inh	PREPL inh cf
C=CCNc1nc2cc(-c3ccccc3C)sc2c(=O)n1C	-5.9	·	·	-23.2	·	·
Cc1c(C(=O)N2CCN(Cc3ccc4c(c3)OCO4)CC2)sc2ncnc(N3CCN(c4ccccc4F)CC3)c12	-1.5	5.1	3.5	6.8	48.0*	44.2*
C=CCNC(=O)c1onc(CSc2cccc(OC)c2)c1C(=O)NCC=C	-4.2	3.7	7.7	0.8	-7.3	·
CN1c2ccsc2/C(=N/Nc2ccc(F)cc2)CS1(=O)=O	3.8	7.4	6.9	-4.2	57.2*	34.2
Cc1ccc(-c2csc(=Nc3cccnc3)n2CCCN2CCCC2=O)cc1C	-0.4	1.5	-0.9	-6.8	49.3*	54.1*
O=C(O)CCCn1cc(NC(=O)c2ccc(Br)o2)cn1	-2.5	2.4	8.0	5.8	1.4	·
Cc1ncc([N+](=O)[O-])n1S(=O)(=O)c1ccc2c(c1)OCCO2	4.6	·	·	3.9	·	·
Cc1ccc(S(=O)(=O)N2CCCCC2)cc1NC(=O)CSc1ncnc2ccccc12	-4.4	1.5	1.3	3.8	5.4	·
Cc1c(NC(=O)c2cccnc2Cl)c(=O)n(-c2ccccc2)n1C	-12.4	-0.2	-1.7	-3.0	-7.3	·
Cc1cc(C(=O)CN2C(=O)C(=O)N(C3CCCC3)C2=O)c(C)n1CCc1ccccc1	-2.5	·	·	4.4	·	·
Cc1ccc(C2=NN(C(=O)CSc3nc4ncc(Cl)cc4[nH]3)C(c3ccco3)C2)cc1 (stereo not drawn)	9.4	2.4	3.4	-5.5	-2.9	·
Cc1[nH]c2ccc(C(=O)NCCN3CCCCCC3)cc2c1C	8.7	-2.2	-2.6	18.0	60.9*	31.9
Cc1ccc(C)c(OCCC(=O)OCC(=O)NC(=O)NC2CCCC2)c1	-6.0	1.9	2.8	2.4	8.0	·
COc1ccc2c(/C=N/Nc3ccc(C(=O)O)cc3)c[nH]c2c1	·	1.4	0.3	3.1	56.3*	9.8
Cc1cccc(NC(=O)CSc2nnc(C)c(=O)n2N)c1	1.9	2.1	-0.8	-4.3	-7.5	·
CCc1nc2ccc(C(=O)N3CCN(C)CC3)cn2c1N(C)CCC(C)C	0.0	·	·	0.0	·	·
O=C(COC(=O)CNC(=O)c1ccccc1)Nc1ccc(Cl)cn1	-1.2	·	·	2.2	45.3*	1.8
Cc1c(C(=O)N2CCN(c3ccccn3)CC2)sc2ncnc(N3CCN(c4ccccc4)CC3)c12	4.5	6.5	4.9	5.0	43.7*	28.5
CCN(C(=O)CCN1C(=O)S/C(=C\c2ccccc2)C1=O)C1CCS(=O)(=O)C1 (stereo not drawn)	-11.2	-1.4	-0.4	-3.6	44.7*	37.2
CN(C)c1ccc(C2C=C(c3ccc(Cl)cc3OC(F)F)Nc3ncnn32)cc1 (stereo not drawn)	·	1.7	2.9	11.1	56.4*	49.2*
O=c1[nH]c2ccc(NCc3ccccc3OCc3ccc(Cl)cc3)cc2[nH]1	7.8	6.3	1.6	1.7	72.5*	73.1*
CS(=O)(=O)N(CC(=O)N1CCN(c2ccc(F)cc2)CC1)c1ccc(F)c(Cl)c1	-2.3	1.5	-3.5	-4.0	9.7	·
Cc1ccc(-n2nc(C(=O)O)cc2-c2ccccc2Cl)cc1	4.6	-0.8	5.0	-3.1	-9.2	·
COc1ccc(NCc2nn(CC(=O)c3ccc(Br)cc3)c3[n+]2CCCCC3)cc1	28.5	-2.3	2.3	6.6	50.7*	55.4*
Cn1c(NN)nc2ccccc2c1=O	-7.0	0.3	2.5	-5.1	44.7*	25.6
SMILES	Rpn11 inh	PP5 primary	PP1 counter	NadD block	PREPL inh	PREPL inh cf
Cc1ccc(O)c(-c2cc(C(=O)Nc3cccnc3)[nH]n2)c1	4.1	-0.8	5.2	-2.4	4.9	·
Cc1ccc(Cn2nnc3c(=O)[nH]c(C4CCN(S(=O)(=O)c5ccc(F)cc5)CC4)nc32)cc1	-0.8	1.6	14.3	15.3	9.1	·
CN(CC(=O)Nc1ccc(Cl)cc1)C(=O)c1cccc(S(=O)(=O)N2CCN(Cc3ccccc3)CC2)c1	2.5	6.5	-3.6	3.6	55.2*	67.7*
Cc1ccc(Sc2cnn(-c3ccccc3)c(=O)c2Cl)cc1	-2.0	3.0	-1.9	0.4	46.2*	38.4
O=S(=O)(O)c1cc(O)c2c(O)c(N=Nc3cc(Cl)ccc3O)c(S(=O)(=O)O)cc2c1	0.6	7.6	11.4	-0.8	39.8	·
CCOc1cc(N2CCOCC2)c(OCC)cc1NC(=O)COC(=O)CCc1c[nH]c2ccccc12	-4.0	0.6	-2.6	0.4	75.8*	69.0*
CN(C)CCCN1c2ccccc2Sc2ccc(Cl)cc21	-23.0	3.0	7.4	-4.0	45.4*!	45.1*
Cc1cc(Cl)c2oc(C(=O)N3CCCCC3CCN3CCCC3=O)c(C)c2c1 (stereo not drawn)	-0.2	1.2	-0.3	-3.3	1.8	·
Cc1ccc2c(c1)c1c(n2CC(O)CNC2CCCCC2)CCCC1 (stereo not drawn)	0.1	0.9	1.1	1.3	49.7*	46.0*
CC(=O)Nc1ccc(C(=O)NCC(=O)OCc2c(F)cccc2Cl)cc1	6.1	-0.1	1.4	-3.5	-7.6	·
CC(C)Oc1ccc(C(CCNCc2ccc(O)cc2)c2ccccc2)cc1 (stereo not drawn)	-17.8	·	·	-0.8	·	·
CN1CCN(CCCNCc2cn(CCC#N)c3ccccc23)CC1	0.3	0.9	5.5	0.4	49.1*	31.1
O=C(Cn1nc(CNc2ccc(Br)cc2)[n+]2c1CCCCC2)c1ccc([N+](=O)[O-])cc1	-4.5	1.1	8.3	7.6	61.5*	44.0*
O=C(CSc1nc2cc(Cl)ccc2o1)Nc1ccc(N2CCOCC2)cc1	-3.1	2.5	-2.8	-1.2	11.3	·
Cc1nc2nc(SCC(=O)NCCCN3CCCCCC3)nn2c(C)c1Cc1ccccc1	-4.2	-0.1	0.2	0.3	43.1*	36.7
COc1ccc(NC(=O)O[C@@H](C)[C@@H]2CN3CCc4c([nH]c5ccc(-c6ccc(OC)cc6)cc45)[C@@H]3C[C@@H]2N(C)C(=O)Nc2ccc(OC)cc2)cc1	19.1	·	·	25.9	·	·
Cc1ccc(-c2csc(=Nc3cccnc3)n2CCCn2ccnc2)cc1C	7.3	2.1	2.6	0.6	46.7*	56.9*
Cc1nc2ccc([N+](=O)[O-])cc2c(=O)n1Cc1cccc(Br)c1	-17.6	2.7	7.3	4.5	45.3*	34.3
N#Cc1c(N)n(CCNC(=O)c2ccc(Cl)cc2)c2nc3ccccc3nc12	15.1	4.7	6.5	1.1	-3.4	·
CCCCN1C(=N)N([C@@H](CN2CCC[C@H]2CN2C(N)=NC[C@@H]2Cc2ccccc2)C(C)C)C[C@H]1Cc1ccccc1	-4.9	·	·	-3.6	64.7*	59.1*
CCN(CC)c1ccc(Nc2nc(N3CCOCC3)c3ccccc3n2)cc1	-2.4	3.8	7.2	-7.4	36.2	·
